# Source: PubChem BioAssay (National Center for Advancing Translational Sciences (NCATS))
# Sfp inh – blocks B. subtilis Sfp PPTase activity; Q9F4F7; Biochemical Sfp PPTase activity, qHTS; Potency, µM, inactives show largest response in the series, negative = inhibition, usual class: inhibitors; 3.5% of 310,000 active; AID 1490;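 also: the enzyme is Sfp with the accession as filed and its product quenches rhodamine fluorescence; 0% = enzyme reaction without inhibitor and -100% = no enzyme wells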
#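 Reaction rates are the 30-min fluorescence difference (ex 525, em 598 nm) in wells containing 15 nM Sfp, 5 uM rhodamine-CoA and 12.5 uM BHQ-2-YbbR at pH 7.6 with 10 mM MgCl2.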
# ALOX12 inh – blocks human arachidonate 12S-lipoxygenase | Potency, µM (titrated, usually from 108 µM), inactives show top-dose activity change, negative = inhibition, actives largely listed as inhibitors | AID 1671190 | 1.1% of 580,000 active | purified 12hLO, xylenol orange hydroperoxide absorbance | P18054; also: % is scaled to controls: 0 for no effect and ±100 for the full control effect
#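 Purified human 12hLO at 150 nM in 25 mM Hepes, 0.01% Triton X-100, pH 7.0, preincubated 15 min at room temperature with compound. Reaction started with 40 uM arachidonic acid, 30 min at room temperature. Hydroperoxide measured by Fe-xylenol orange, 573/405 nm absorbance ratio.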
# JMJD2A Tudor – JMJD2A Tudor domain (human) inhibition; Potency, µM (titrated, usually from 114 µM), for the others: at the top dose activity change, negative = inhibition, actives largely listed as inhibitors; O75164; AlphaScreen JMJD2A-Tudor / H3K4me3 peptide binding; 4.4% of 390,000 active; also: % is scaled to controls: 0 for no effect and ±100 for the full control effect; nearly all actives have a fitted effect of over 50% in size
# BAZ2B block – BAZ2B (human) inhibition; Q9UIF8; AlphaScreen BAZ2B-H3K14Ac peptide displacement; Potency, µM (titrated, usually from 114 µM), inactives show top-dose activity change, negative = inhibition, actives largely listed as inhibitors; 4.4% of 360,000 active; also: % is scaled to controls: 0 for no effect and ±100 for the full control effect; nearly all actives have a fitted effect of over 60% in size
#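 Inhibition is scored as reduced AlphaScreen emission. The BAZ2B/b-H3(5-23)K14Ac complex (50 nM each) in PBS pH 7.4, 0.01% Tween-20 meets compound (up to 110 uM) for 30 min at RT before bead addition.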
# HP1b chromo inh – inhibitors of HP1-beta chromodomain binding to methylated histone tails | AlphaScreen HP1-beta / biotin-H3K9me3 peptide binding | 0.56% of 390,000 active | P83916 | Potency, µM (series often up to 114 µM), for the others: at the highest dose activity change, negative = inhibition, actives largely listed as inhibitors | AID 540317; also: nearly all actives have a fitted effect of over 70% in size
# Target sequence (P83916 whole entry, looked up): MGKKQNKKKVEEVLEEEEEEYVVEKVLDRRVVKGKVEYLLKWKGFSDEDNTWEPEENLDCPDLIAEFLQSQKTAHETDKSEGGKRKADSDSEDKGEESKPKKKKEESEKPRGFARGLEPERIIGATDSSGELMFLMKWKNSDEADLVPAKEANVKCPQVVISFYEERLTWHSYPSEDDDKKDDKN
#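 HP1-beta protein (50 nM final) preincubated 30 min at room temperature with biotinylated H3(1-18)K9me3 peptide (50 nM) in PBS pH 7.4, 0.01% Tween-20, then compound added for 30 min. AlphaScreen streptavidin donor/nickel chelate acceptor beads (10 ug/mL final), 30 min dark, luminescence read.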
# G9a block – G9a (human) methyltransferase inhibition. G9a H3K9 monomethylation, AlphaScreen, 2 h. Potency, µM (highest dose often 102 µM), for the others: at the top dose activity, negative = inhibition, usual class: inhibitors. 8.8% of 350,000 active. AID 504332; also: % is scaled to controls: 0 for no effect and ±100 for the full control effect; nearly all actives have a fitted effect of over 75% in size
# Target sequence (Q96KQ7 913-1193 limits assumed): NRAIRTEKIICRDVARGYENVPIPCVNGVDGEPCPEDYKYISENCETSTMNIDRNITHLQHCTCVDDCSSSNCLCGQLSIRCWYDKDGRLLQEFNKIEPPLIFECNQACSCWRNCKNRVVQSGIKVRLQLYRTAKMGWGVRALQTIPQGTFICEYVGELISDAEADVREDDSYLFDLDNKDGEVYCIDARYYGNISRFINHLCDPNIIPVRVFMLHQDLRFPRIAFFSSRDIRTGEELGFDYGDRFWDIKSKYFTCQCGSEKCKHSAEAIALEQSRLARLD
#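 Compounds were preincubated with 20 nM G9a for 15 min, after which biotinylated H3K9 peptide (500 nM) and SAM (20 uM) started a 2 h room-temperature reaction. Monomethylated product was quantified by antibody-based AlphaScreen chemiluminescence.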
# * hit, by the source's call; u = inconclusive; x = no result given; ! = a repeat was not active; [ ] = remark or other dose. In the library only some 8.7% were active in any assay of this set; here they are far more common. Calls follow the shape of the dose curve; as a rule, active = well fitted curve in the direction sought with a large enough effect; inconclusive = small, poorly fitted or top-dose-only effect, or another doubt; inactive = no such curve, though single readings can be large; an effect the other way counts as inactive or inconclusive. Potency is read from the fitted curve at half-maximal effect.
SMILES,Sfp inh,ALOX12 inh,JMJD2A Tudor,BAZ2B block,HP1b chromo inh,G9a block
CC(/C=C\c1ccccc1)=C/C(=O)O,9%,4%,3%,-10%,28%,21%
CNC(=O)c1ccc(NC(=O)CCNC(=O)Nc2ccccc2)cc1,x,-4%,-1%,-2%,38%,45µM*
O=C(c1ccc(Cl)cc1)C1C2C(=O)N(c3ccccc3)C(=O)C2C2CCCN21 (stereo unspecified),-24%,5%,-14%[11.4 µM],u,65%,8.9µM*
O=C(NC(=S)Nc1cccnc1)c1cccc(Br)c1,2%,-13%,-19%,-16%,-19%,35µM*
Cc1cc2oc(C(=O)Nc3sc4c(c3C(=O)NCc3ccccc3)CCCC4)cc(=O)c2cc1C,x,0%,-14%,-1%,9%,-5%[59 µM]
CN1CCN(C(CNS(=O)(=O)c2ccc(Br)cc2)c2ccc3c(c2)OCO3)CC1 (stereo unspecified),x,u,-16%,0%,19%,79µM*
COc1ccc2ccccc2c1/C=N\n1c(C)cc(C)c(C(N)=O)c1=O,8%,-17%,-25%,u,8%,-3%[0.501 µM]
CC(=O)O/N=C1\C(=O)N(Cc2ccc(C)cc2)c2ccccc21,6%,u,-32%,-29%,1%,50µM*
CCCCn1c(=S)[nH]c2ccc(N3CCOCC3)cc2c1=O,u,x,x,-17%,x,20µM*
COc1ccc(NC(=O)c2ccc3c(SCC(=O)O)c4c(nc3c2)CCCC4)cc1Cl,3%,0%,x,-34%,x,u
COc1ccc(CCC2CCCN(S(=O)(=O)N(C)C)C2)cc1 (stereo unspecified),x,-5%,x,x,x,x
Cc1ccc(C(=O)NCc2ccco2)cc1S(=O)(=O)N1CCCCC1,-23%,u,u,u,-12%,u
Cc1ccc(OCC(=O)N2CCC(c3noc(-c4ccccc4)n3)C2)cc1 (stereo unspecified),x,13%,x,x,x,x
Oc1ccc(Cl)cc1C=NN1CCCCCC1,x,-24%,56µM*,x,-18%,x
CCOc1ccccc1CNC(=O)c1cccn1-c1nnc(N2CCCCC2)s1,x,-15%,-27%,-26%,-3%,-18%[59 µM]
O=C(NCc1ccco1)c1cnn2c(C(F)(F)F)cc(-c3ccccc3)nc12,25µM*,3%,-17%,15%,43%,-50%[12.7 µM]
CN(N)C(=S)Nc1ccc(Cl)cc1,-10%,u,1%,-31%,36%,16µM*
O=C(O)c1cc(O)c2c(c1)C(=O)c1cc(O)cc(O)c1C2=O,10µM*!,u,u,50µM*,-38%,-32%[12.7 µM]
CCCC(=O)Nc1ccc(NC(=S)NC(=O)c2cccs2)cc1,-15%,u,-12%,u,39%,32µM*
COc1ccccc1OCCC(=O)NCc1ccc2c(c1)OCO2,5%,4%,35µM*,-4%,-26%,-32%
CC(=O)c1cccc(NC(=O)CN2C(=O)NC3(CCCCC3)C2=O)c1,x,0%,x,x,x,x
CCSc1ccc2nnc(-c3cccs3)n2n1,5%,u,-16%,-27%,20%,u
Nc1c2c(nc3ccccc13)CCC2,-6%,236%,-22%,-5%,24%,-18%[59 µM]
O=c1cc(C(F)(F)F)[nH]c(=S)n1-c1ccccc1,35µM*,u,79µM*,-26%,u,8.9µM*
O=c1cc(NCCc2ccccc2)c2ccccc2o1,-1%,0%,50µM*,2%,5%,3%
SMILES,Sfp inh,ALOX12 inh,JMJD2A Tudor,BAZ2B block,HP1b chromo inh,G9a block
COc1ccc(OC)c(NC(=O)[C@H]2C[C@@H]3CCCN3[C@]23C(=O)Nc2c(C)cc(Cl)cc23)c1,x,-25%,x,x,x,x
O=C(O)c1cccc(S(=O)(=O)NNc2ccccc2C(F)(F)F)c1,-28%,16µM*,7.9µM*,50µM*,-16%,1.4µM*
O=C(NCc1ccncc1)c1nc(Cc2c[nH]c3ccccc23)no1,x,-11%,x,x,x,x
CCOC(=O)C1=C(O)/C(=C/c2ccc(OCC(=O)O)c(OC)c2)SC1=Nc1ccc(OCC)cc1,-22%,u,u,u,u,u
Cc1cccc(C(=O)NC(=S)Nc2ccc(Cc3ccncc3)cc2)c1,-29%,45µM*,u,u,-42%,32µM*
COc1ccc(NC(=O)CCCN2C(=O)/C(=C\c3ccco3)SC2=S)cc1,u,u,-29%,u,-13%,-7%[59 µM]
Cc1nc(NCc2ccccc2)sc1C(=O)N1CCC(C(N)=O)CC1,x,-25%,x,x,x,x
CC(C)Oc1cccc(-c2cccc(COc3ccc4c(cnn4CC[S+](C)(=O)[O-])c3)c2)c1,x,-27%,x,x,x,x
CC(=O)c1ccc(-n2c(-c3cc(-c4ccsc4)n[nH]3)n[nH]c2=S)cc1,-36%,u,u,-35%,10%,1.1µM*
CCn1c2ccccc2c2cc(NC(=O)CSc3nnc(C4CC4)n3Cc3ccco3)ccc21,-7%,u,-32%,-8%,3%,10µM*
Cc1c(OS(=O)(=O)c2cccs2)ccc2c(-c3ccccc3)cc(=O)oc12,x,6%,x,x,x,x
O=C(O)CNS(=O)(=O)c1ccc(OC(F)(F)F)cc1,x,-20%,x,x,x,x
COc1ccc(C(=O)Nc2ccc3oc(=O)ccc3c2)cc1OC,x,-2%,x,x,x,x
CCOc1ncccc1C(=O)OCC(=O)c1ccc[nH]1,11%,17%,-8%[57.1 µM],-2%,49%,14%
O=C(CNC(=O)N1CC(=O)Nc2ccccc21)Nc1ccc(Cl)cc1,5%,1%,-13%,-5%,27%,x
COCCCNCCOCCSc1ccc(Cl)cc1,50µM*,-28%,1.8µM*,u,u,u
Cc1cccc(Cc2c(C)nc(Nc3nc(C)c4cc(C)ccc4n3)[nH]c2=O)c1,x,-1%,x,x,x,x
Cc1cnc(CC2CCN(C(=O)Cc3cccc(F)c3)CC2)n1CC1CC1,x,5%,x,x,x,x
Cc1[nH]n(-c2ccccc2)c(=O)c1/C=N/c1nn[nH]n1,-4%,u,-10%[11.4 µM],u,20%,50µM*
c1ccc2c(c1)nc(-c1ccncc1)n2CCNc1nc(CN2CCCCC2)cs1,-20%,1%,-9%,-36%,38%,50µM*
Cc1cc(C)c2nc(N3C(=O)C(O)=C(C(=O)c4ccco4)C3c3cccc(O)c3)sc2c1 (stereo unspecified),x,25µM*,u,u,-9%,-48%[2.33 µM]
